From PubChem
An excerpt weighted towards active compounds, which were near 5.3% of everything screened.
PfM18AAP inh = PfM18AAP inhibitors, malaria aminopeptidase, primary screen, biochemical, QFRET, recombinant enzyme. H-Glu-NHMec fluorogenic cleavage. inhibition, % at 7.35 µM. 290,000 tested, 1.2% active. AID 1822, 2009;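 active = inhibition above the campaign mean inhibition over all tested compounds plus 3 SD, cut at about 28% in these data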
SUMO Mot1 rescue = yeast Mot1-301 growth rescue at high temperature, primary screen, SUMOylation pathway inhibitor project, S. cerevisiae, ATP luminescence, 38.5C; AID 2716, 2010; growth rescue, % at 18.8 µM; 320,000 tested, 1% active; S. cerevisiae Mot1-301 growth rescue; percent above DMSO median, 100 means doubled;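 active = every valid replicate shows activation above 250% relative to neutral control wells; inactive = the rest, any valid replicate at or below 250%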
ALR H2O2 inh = inhibitors of human ALR sulfhydryl oxidase, primary screen, biochemical, H2O2 detection, HRP-luminol luminescence, single point; FAD-linked sulfhydryl oxidase ALR (Homo sapiens), P55789; purified ALR, DTT oxidation; inhibition, % (concentration not given with the values); 290,000 tested, 3.8% active;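 active = mean replicate inhibition above about 79%, with every replicate also reaching it, limit read from the data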
Target sequence (P55789 whole entry, looked up): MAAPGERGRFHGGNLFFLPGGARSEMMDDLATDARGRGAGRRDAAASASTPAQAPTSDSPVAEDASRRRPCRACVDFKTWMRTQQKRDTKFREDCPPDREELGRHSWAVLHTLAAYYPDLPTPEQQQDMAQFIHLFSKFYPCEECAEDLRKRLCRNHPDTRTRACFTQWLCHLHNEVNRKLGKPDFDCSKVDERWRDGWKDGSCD
HIF act = HIF pathway transcriptional activators, primary screen, cell-based, U2OS HRE-luciferase, luminescence. U2OS HRE-luciferase reporter; normalized: DMSO 0%, desferrioxamine 100%. activation, % at 7.5 µM (by protocol). 300,000 tested, 0.32% active;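 active = mean activation of at least 10% of the iron chelator positive control signal, with at least half of replicates also reaching 10%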
A number is an active result; i = inactive; nt = no result shown; + = active, no number.

SMILES	PfM18AAP inh	SUMO Mot1 rescue	ALR H2O2 inh	HIF act
CC(C)C(CCN1C(=O)c2ccccc2C1=O)c1ccco1 (centres undefined)	i	i	90	i
Cc1cccc(NC(=O)c2c(C)nc3ccccn23)c1	i	i	i	i
O=C(Nc1ccc(F)cc1)NC1CCCCC1	i	i	nt	i
O=C(O)CCC(=O)NNC(=O)c1ccc([N+](=O)[O-])cc1	i	i	nt	i
Cc1cc([N+](=O)[O-])c(C)cc1-c1ccc(/C=N/n2cnnc2)o1	i	i	i	i
COc1ccc(NC(=S)N2CCN(c3ccccn3)CC2)cc1OC	i	i	i	i
COC(=O)C(F)(F)Sc1c(C)[nH]c2ccccc12	i	i	99	nt
CCOC(=O)c1nn(-c2ccccc2)c(=O)c2c(N)scc12	i	332	i	nt
O=S(=O)(NC(=S)NC1CCCCC1)c1ccccc1	i	i	nt	i
CC1=NN2C(=N)/C(=C\c3cc(C)n(-c4cccc(C)c4)c3C)C(=O)N=C2S1	i	i	i	i
O=C(CNS(=O)(=O)c1ccc(Br)cc1Cl)OCC(=O)N1CCCC1=O	nt	i	i	nt
COC(=O)CCC/C=C1/SCC(NC(=O)c2ccccc2)C1NC(C)=O (centres undefined)	i	i	i	i
CCn1c(C(C)NC(=O)c2ccc(Cl)cc2)n[nH]c1=S (centres undefined)	i	i	i	i
CC(=O)Oc1ccc(C(=O)c2ccccc2)c(OC(C)=O)c1	i	i	98.2	i
CCCCN(C(=O)c1ccc(Br)o1)C1CCS(=O)(=O)C1 (centres undefined)	nt	i	i	i
CC(C)CC(=O)Nc1ccc(Oc2ccc3c(c2)C(=O)NC3=O)cc1	i	i	i	i
CCC(C)NC(=O)C1c2ccccc2C(=O)N1Cc1ccccc1OC (centres undefined)	i	i	i	i
CC1CCc2nc(/C(C#N)=C/c3cccnc3)sc2C1 (centres undefined)	i	i	97.0	i
COc1ccc(S(=O)(=O)N2CCNCC2)cc1	i	i	i	i
CCOc1cc2[nH]c(=S)n(CCOC)c(=O)c2cc1OCC	i	i	i	i
CCCCCc1nc2c(c(=O)c3ccccc3n2C)c(=O)n1Cc1ccc(OC)cc1	i	i	i	i
Cc1c(NC(=S)N/N=C/c2ccc(Br)cc2)c(=O)n(-c2ccccc2)n1C	i	i	nt	i
N/C(=N\OC(=O)COc1ccc2ccccc2c1)c1cccnc1	i	i	i	i
Cc1[nH]c2ccccc2c1CCCO	i	i	99	i
Oc1ccccc1C=Nc1cccc2ccccc12	i	i	i	i
SMILES	PfM18AAP inh	SUMO Mot1 rescue	ALR H2O2 inh	HIF act
CCCCOc1ccc(CSC2=NCCN2)cc1[N+](=O)[O-]	i	i	99.7	i
CC(=O)Nc1c(O)nc(SCC(=O)N2CCCCC2)[nH]c1=O	nt	i	nt	nt
NC(=O)NNC(=S)Nc1cccc2ccccc12	49.5	i	i	i
O=c1/c(=C/c2ccco2)sc2n1CN(c1cccc(Br)c1)CN=2	i	i	i	i
CC12CN3CC(C)(CN(C1)C3c1ccc3c(c1)OCO3)C2O (centres undefined)	i	+	i	i
CC(O)c1cc2c(cc1NC(=O)c1cnn3c1NC(c1ccco1)CC3C(F)(F)F)OCO2 (centres undefined)	29	i	i	i
COC(=O)c1ccc(C(=O)Nc2ccc(N)cc2N)cc1	i	i	92	i
COc1ccc(-c2nc(CS(=O)CC(=O)NCc3ccc(Cl)cc3)c(C)o2)cc1 (centres undefined)	i	i	99	i
CC(C)Cc1nnc(NC(=O)CSc2ccccn2)s1	i	i	i	i
O=C(N/N=C/c1cc(Cl)ccc1O)c1ccccc1Br	i	i	nt	10
Cc1nn2c(-c3cccc(NC(=O)CSc4nc5ccccc5o4)c3)nnc2c2ccccc12	i	i	98.7	i
CN(C)c1ccc(C(=O)c2ccc(N(C)C)c(N)c2)cc1N	i	i	95	i
CCOC(=O)CSc1nnc(NCC(=O)OC)c(=O)[nH]1	i	i	100	i
CC(=O)c1cccc(NS(=O)(=O)c2ccc(-c3cc(C)no3)s2)c1	i	i	i	44
O=c1cc(O)sc2ccccc12	i	i	i	i
COc1cc(C(CC(=O)Nc2cc(C)ccn2)N2Cc3ccccc3C2=O)cc(OC)c1OC (centres undefined)	i	i	i	i
COc1cc(-c2cc(OC)c3c(C)oc(C)c3c(=O)c2)ccc1O	i	i	90.9	i
O=C(Nc1ccc(NC(=O)c2ccccc2Cl)nc1)c1ccco1	i	i	i	i
Cc1nc2c3ccccc3nc(NNC(=O)CCC(=O)NCCN3CCN(c4ccccc4F)CC3)n2n1	i	i	i	i
Cc1csc(Nc2cccc3ccccc23)n1	i	i	i	i
CNC(=S)N(Cc1ccc(OC)cc1)Cc1cc2ccc(C)cc2[nH]c1=O	i	i	i	i
COC(=O)c1ccc(-n2c(C)cc(C(=O)CSc3ccc(NC(C)=O)cc3)c2C)cc1	i	i	91	i
Cc1oc(-c2ccc(Cl)cc2)nc1CS(=O)CC(=O)NCc1ccccn1 (centres undefined)	i	i	99	i
Cc1cccc(CCN(CC(=O)NCc2ccc(F)cc2)C(=O)c2csnn2)c1	i	i	i	i
O=C(C1CCC(Cn2c(=S)[nH]c3ccccc3c2=O)CC1)N1CCOCC1 (centres undefined)	i	i	83	i
SMILES	PfM18AAP inh	SUMO Mot1 rescue	ALR H2O2 inh	HIF act
Cc1oc(-c2ccc(Cl)cc2)nc1CS(=O)CC(=O)NCc1ccccc1 (centres undefined)	i	i	99	i
COc1ccc2[nH]c(C(=O)N/N=C/c3ccc(O)cc3O)cc2c1	i	i	i	25
Oc1[nH]c2ccccc2c1N=Nc1ncnc2c1oc1ccccc12	i	i	i	i
O=S(=O)(Nc1ccc(N2CCCCC2)cc1)c1ccccc1F	i	i	99	i
CC(OC(=O)c1nsc(Cl)c1Cl)C(=O)NCCc1ccccc1 (centres undefined)	i	i	i	i
CCOC(=O)c1cccc(NC(=O)CSc2nnc(C3CCCCC3)n2CC)c1	i	i	i	i
CCOC(=O)CSc1nnc(C)c(=O)[nH]1	i	i	i	i
COc1cc(/C=N/N2C(C)CCCC2C)cc(Br)c1O (centres undefined)	i	i	99	i
CN(C)c1ccc(N2CN=C3SCC(=O)N3C2)cc1	i	i	98.7	i
CC(=O)Nc1ccc(NC(=O)c2ccccc2CC[N+](=O)[O-])cc1	i	i	i	i
COCC(=O)c1[nH]c2ccccc2c1C	i	i	92	i
COc1ccc(C(=O)NCc2nnc(SCC(=O)c3ccc(F)cc3)n2C)cc1OC	nt	i	94	i
